27 compounds from PubChem BioAssay (NCATS) can be followed below.

One experiment concerns OV90. Nature of the experiment: Primary qHTS to identify gynecologic anti-cancer compounds using libraries of approved drugs and bioactive compounds (AID 1345084). Also: nearly all actives have a fitted effect of over 55% in size. Also: potency is read from the fitted curve at half-maximal effect. As to conditions: Gynecologic cancer cell panel viability, ATPlite luminescence, 48 h; series mostly up to 57.5 µM. The method, boiled down: (§1)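 In this quantitative HTS, cell killing is estimated from loss of ATP-dependent luciferase light. Cells see five compound concentrations over a 48 h exposure.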
In general terms: In qHTS, concentration-response curves come from the screen itself.

The test system of a further experiment is PA-1. The description is as above. The settings on record: Gynecologic cancer cell panel viability, ATPlite luminescence, 48 h; series mostly up to 57.5 µM. An outline of the steps: as §1
(ATP-based viability assays read luminescence as a measure of living cells.)

For a further experiment, the system named is SKOV3. Described as above. As to conditions: Gynecologic cancer cell panel viability, ATPlite luminescence, 48 h; series mostly up to 57.5 µM. The method, boiled down:
as §1

The next experiment concerns Tov-21-G. Described as above. The settings on record: Gynecologic cancer cell panel viability, ATPlite luminescence, 48 h; series mostly up to 57.5 µM. The method, boiled down:
as §1

Another experiment deals with Tov112D. The experiment is described as above. As to conditions: Gynecologic cancer cell panel viability, ATPlite luminescence, 48 h; series mostly up to 57.5 µM. The method, boiled down:
as §1

The nature of experiment [1]: qHTS assay to identify inhibitors of the type 1 interferon - major histocompatibility complex class I in skeletal muscle: Counter screen cell viability and HiBit confirmation (AID 1347412). Also: nearly all actives have a fitted effect of over 60% in size. The settings on record: iHSKM muscle cells + IFN-b, HiBiT or CellTiter-Glo, 24 h; Viability; at 45.9 µM (top of the series). An outline of the steps:
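After 24 h with human IFN-beta (4 ng/ml) and compound titrations (top 46 uM final, 1:3, 12 points), HLA-B HiBit myoblasts were lysed for either Nano-Glo HiBiT luminescence or CellTiter Glo viability on paired plates.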

The structures appear in SMILES notation. Inconclusive results are not listed. Unmarked numbers belong to inactive results. Calls of active or inactive are those of the source. Calls follow the shape of the dose curve; as a rule, active = well fitted curve in the direction sought with a large enough effect; inconclusive = small, poorly fitted or top-dose-only effect, or another doubt; inactive = no such curve, though single readings can be large; an effect the other way counts as inactive or inconclusive.
% is scaled to controls: 0 for no effect and ±100 for the full control effect.

On to `O=C(Nc1ccccc1Br)NC1CCN(c2ccc(C(F)(F)F)cn2)C1` (stereo not drawn), for which the Potency entry in the experiment on OV90, with PA-1, in the experiment on SKOV3, in the experiment with Tov-21-G and with Tov112D was “inactive” throughout.
For `CC[C@H](C)/C=C(C)/C=C/C1=CC2=C(Cl)C(=O)[C@](C)(O)[C@H](OC(C)=O)[C@H]2CO1`, the Potency result in the experiment with OV90, in the experiment with PA-1, with SKOV3, with Tov-21-G and in the experiment with Tov112D was “inactive” in each case.
For `CCC(C)C(=O)Oc1cc(C)ccc1C1(COC(=O)C(C)C)CO1` (stereo not drawn), the Potency result in the experiment with OV90, with PA-1, with SKOV3, in the experiment with Tov-21-G and with Tov112D was “inactive” in each case.
In the case of `CC(=O)OC/C(=C/C(=O)O)CC[C@@H]1C(C=O)=CC[C@@H]2C(C)(C)CCC[C@@]12C`, the Potency entry in the experiment with OV90, with PA-1, in the experiment on SKOV3, in the experiment on Tov-21-G and with Tov112D was “inactive” in each case.
Take `C=C1/C(=C/C=C2\CCC[C@]3(C)[C@@H]([C@H](C)/C=C/[C@@H](C)C(C)C)CC[C@@H]23)C[C@@H](O)C[C@@H]1O`: the Potency result with OV90, in the experiment on PA-1, with SKOV3, with Tov-21-G and with Tov112D was “inactive” each time.
In the case of `CCCCOC(=O)NS(=O)(=O)c1sc(CC(C)C)cc1-c1ccc(Cn2ccnc2)cc1`, the Potency result in the experiment with OV90, in the experiment with PA-1, with SKOV3, in the experiment on Tov-21-G and in the experiment on Tov112D was “inactive” each time.
With `C=C[C@](C)(O)CC[C@H]1C(C)=CC(=O)[C@H]2C(C)(C)CCC[C@]12C`, the Potency result in the experiment with OV90, in the experiment with PA-1, with SKOV3, in the experiment with Tov-21-G and in the experiment with Tov112D was “inactive” in each case.
On to `Cc1cccc(C#Cc2cc(F)cc(C#N)c2)n1`, for which the Potency result with OV90, in the experiment with PA-1, in the experiment with SKOV3, in the experiment on Tov-21-G and in the experiment with Tov112D was “inactive” each time.
`Cc1ccc(CNc2ncnc3ccc(-c4ccc(CO)o4)cc23)o1`: the Potency entry in the experiment on OV90, with PA-1, in the experiment with SKOV3, in the experiment on Tov-21-G and in the experiment with Tov112D was “inactive” each time.
Turning to `O=C(NCC(=O)N1CCCC1)Nc1ccc2cnccc2c1`, the Potency entry in the experiment on OV90, in the experiment with PA-1, in the experiment with SKOV3, with Tov-21-G and in the experiment with Tov112D was “inactive” in each case.
Take `CC1(C)CC[C@]2(C(=O)O)[C@H](O)C[C@]3(C)C(=CCC4[C@@]5(C)CC[C@H](O[C@@H]6O[C@H](CO[C@@H]7OC[C@H](O)[C@H](O)[C@H]7O[C@@H]7OC[C@H](O)[C@H](O)[C@H]7O)[C@@H](O)[C@H](O)[C@H]6O)C(C)(C)C5CC[C@]43C)[C@@H]2C1` (stereo partly drawn): the activity change, negative = cytotoxicity was 2.79% [at 11.6 µM] with OV90; 4.95% [at 11.6 µM] in the experiment with PA-1; 13.8% [at 11.6 µM] in the experiment with SKOV3; 4.39% [at 11.6 µM] in the experiment with Tov-21-G; 15.2% [at 11.6 µM] in the experiment on Tov112D.
Consider `CCOc1ccc(-n2c([C@@H](C)N(Cc3cccnc3)C(=O)Cc3ccc(OC(F)(F)F)cc3)nc3ncccc3c2=O)cc1`, for which the Potency result in the experiment with OV90, in the experiment on PA-1, in the experiment with SKOV3, in the experiment with Tov-21-G and in the experiment on Tov112D was “inactive” each time.
As for `Cc1ccc(N2CCN(CCC3NC(=O)c4ccccc43)CC2)cc1C` (stereo not drawn), the Potency result in the experiment on OV90, in the experiment with PA-1, with SKOV3, with Tov-21-G and in the experiment with Tov112D was “inactive” each time.
With `CC(=O)O[C@@H]1CC2C(/C=C(\C)C(=O)[C@@]3(O)C[C@@H](C)[C@H](OC(=O)c4ccccc4)C3/C=C/1C)C2(C)C` (stereo partly drawn), the Potency entry with OV90, in the experiment on PA-1, in the experiment with SKOV3, with Tov-21-G and with Tov112D was “inactive” in each case.
`C=C1C(=O)O[C@@H]2[C@H]1CCC(C)=C(CCC(=O)O)[C@@]2(C)O`: the Potency entry in the experiment with OV90, in the experiment on PA-1, in the experiment on SKOV3, in the experiment on Tov-21-G and in the experiment with Tov112D was “inactive” each time.
For the compound `CC(C)(CNC(=O)c1cccc(-c2noc(C(F)(F)F)n2)c1)c1coc(-c2ccccc2)n1`, the Potency result in the experiment with OV90, in the experiment on PA-1, in the experiment on SKOV3, in the experiment with Tov-21-G and in the experiment on Tov112D was “inactive” in each case.
For `CC(C)/C=C1\NC(=O)C(C(C)C)n2c1nc1ccccc1c2=O` (stereo not drawn), the Potency entry in the experiment with OV90, in the experiment on PA-1, in the experiment on SKOV3, with Tov-21-G and with Tov112D was “inactive” each time.
Consider `COc1cc(N2CCC(O)CC2)ccc1Nc1nc(Nc2ccccc2S(=O)(=O)C(C)C)c2[nH]cnc2n1`, for which the Potency entry with OV90, with PA-1, in the experiment with SKOV3 and in the experiment on Tov112D was “inactive” throughout.
Regarding `O=C1NC(=O)C(c2cnc3ccccn23)=C1c1cn2c3c(cc(F)cc13)CN(C(=O)N1CCCCC1)CC2`, the Potency entry in the experiment on OV90, in the experiment on SKOV3, in the experiment with Tov-21-G and with Tov112D was “inactive” in each case. The Potency with PA-1 is 17.8 µM (active). For the same compound, the activity change, negative = inhibition in experiment [1] was -0.987%.
Turning to `COCC(=O)NC/C=C/c1ccc2ncnc(Nc3ccc(Oc4ccc(C)nc4)c(C)c3)c2c1`, the Potency result in the experiment with OV90, in the experiment on PA-1, with Tov-21-G and in the experiment on Tov112D was “inactive” throughout. For the same compound, the Potency with SKOV3 was 31.6 µM (active).
Consider `CC(C)S(=O)(=O)c1ccc2nccc(Nc3ccc4scnc4c3)c2c1`, for which the Potency entry with OV90, in the experiment with PA-1 and in the experiment with Tov112D was “inactive” each time. Further, the Potency in the experiment on SKOV3 is 12.6 µM (active).
As to `COc1c(C(C)C)c(O)c(O)c2c1C(OC)[C@H]1OC(=O)[C@@]23CCCC(C)(C)[C@H]13` (stereo partly drawn), the Potency entry in the experiment with OV90, in the experiment on PA-1, in the experiment on SKOV3, with Tov-21-G and in the experiment on Tov112D was “inactive” each time.
Turning to `COc1ccc(S(=O)(=O)N2CCC[C@H]2C(=O)Nc2cc(C)cc(C)c2)cc1`, the Potency result in the experiment on OV90, in the experiment on PA-1, in the experiment with SKOV3 and in the experiment with Tov112D was “inactive” throughout.
On to `CC(C)(Cc1nc(-c2ccc(O)cn2)no1)C(=O)NC1=C(C(=O)O)CCCC1`, for which the Potency result in the experiment with OV90, in the experiment with PA-1, in the experiment with SKOV3, with Tov-21-G and in the experiment with Tov112D was “inactive” each time.
Take `O=C(Cc1c(F)cccc1F)Nc1cc(OCc2ccc(Cl)cc2)ccn1`: the Potency entry in the experiment on OV90, with PA-1, with SKOV3, in the experiment with Tov-21-G and with Tov112D was “inactive” each time.
As to `COc1ccc(-c2cnc3c(-c4cccc5ncccc45)cnn3c2)cc1`, the Potency result in the experiment with OV90, with PA-1, in the experiment with SKOV3, with Tov-21-G and with Tov112D was “inactive” throughout.
For `COc1c(C(O)CC(C)C)ccc2c1C(=O)OCc1cc(C)cc(O)c1O2` (stereo not drawn), the Potency entry with OV90, in the experiment on PA-1, in the experiment on SKOV3, with Tov-21-G and in the experiment on Tov112D was “inactive” in each case.
